In general, AC50 refers to the midpoint of the concentration-response curve, whichever way the signal moves.

The target of assay [1] is AR (gene 367) (UniProt P10275). The assay can be described thus: ACEA_AR_antagonist_80hr: ACEA Biosciences xCELLigence Real-Time Cell Analysis on Androgen Receptor Antagonism for Proliferation (AID 2283787).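 Also: hits lower the impedance growth signal relative to DMSO.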 In short, it runs like this: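 Impedance readout (RT-CES), 80 h post-dose; loss-of-signal vs DMSO baseline. 22Rv1 cells in assay medium. Compounds: 8-pt 1:4 series, max 100 uM final, up to 0.5% DMSO; n = 2.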
Sequence of AR (gene 367) (P10275 whole entry, looked up): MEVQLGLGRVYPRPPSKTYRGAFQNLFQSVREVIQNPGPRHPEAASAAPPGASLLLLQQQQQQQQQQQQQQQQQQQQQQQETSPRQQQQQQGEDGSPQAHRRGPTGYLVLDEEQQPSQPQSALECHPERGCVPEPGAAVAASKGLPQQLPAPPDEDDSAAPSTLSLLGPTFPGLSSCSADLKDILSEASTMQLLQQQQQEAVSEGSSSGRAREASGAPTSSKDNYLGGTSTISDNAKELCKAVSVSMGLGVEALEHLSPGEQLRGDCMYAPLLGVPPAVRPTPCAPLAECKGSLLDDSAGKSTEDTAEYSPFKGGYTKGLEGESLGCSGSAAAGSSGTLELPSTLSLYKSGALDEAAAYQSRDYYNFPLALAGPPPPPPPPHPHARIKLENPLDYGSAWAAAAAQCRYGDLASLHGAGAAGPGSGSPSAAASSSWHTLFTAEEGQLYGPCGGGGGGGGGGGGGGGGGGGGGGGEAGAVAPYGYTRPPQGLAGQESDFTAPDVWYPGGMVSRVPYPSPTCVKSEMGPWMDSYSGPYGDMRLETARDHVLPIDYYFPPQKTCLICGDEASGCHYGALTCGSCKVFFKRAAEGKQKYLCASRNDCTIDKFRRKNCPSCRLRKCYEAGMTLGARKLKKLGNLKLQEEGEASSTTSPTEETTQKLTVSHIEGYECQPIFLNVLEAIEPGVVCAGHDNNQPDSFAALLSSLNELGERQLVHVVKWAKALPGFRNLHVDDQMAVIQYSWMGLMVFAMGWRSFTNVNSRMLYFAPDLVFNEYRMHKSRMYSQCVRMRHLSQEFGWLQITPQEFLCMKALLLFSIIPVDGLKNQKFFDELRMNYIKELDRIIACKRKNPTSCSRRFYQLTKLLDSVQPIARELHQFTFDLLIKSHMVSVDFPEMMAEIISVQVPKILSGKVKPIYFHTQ

In assay [2] the target is AR (gene 367) (UniProt P10275). The assay can be described thus: ACEA_AR_agonist_80hr: ACEA Biosciences xCELLigence Real-Time Cell Analysis on Androgen Receptor Agonism for Proliferation (AID 2283783).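 Also: hits increase impedance growth signal above DMSO baseline.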 The method, then:
ACEA_AR_agonist is a cell-based, single-readout assay that uses 22Rv1, a human prostate cancer cell line, with measurements taken at 80 hours after chemical dosing in a 384-well plate, although TO5 and TO6 (mc0.srcf) used a 96-well plate. Differences in plate size can be ignored given data normalization.ACEA_AR_agonist_80hr is one of two assay component(s) measured or calculated from the ACEA_AR assay. It is designed to make measurements of real-time cell-growth kinetics, a form of growth reporter, as detected with electrical impedance signals by Real-Time Cell Electrode Sensor (RT-CES) technology.Data from the assay component ACEA_AR_agonist_80hr was analyzed in the positive analysis fitting direction relative to DMSO as the negative control and baseline of activity. Using a type of growth reporter, measures of the cells for gain-of-signal activity can be used to understand the signaling at the pathway-level as they relate to the geneAR Furthermore, this assay endpoint can be referred to as a primary readout, because this assay has produced multiple assay endpoints where this one serves a signaling function. To generalize the intended target to other relatable targets, this assay endpoint is annotated to the nuclear receptor intended target family, where the subfamily is steroidal.
The xCELLigence system Multi-E-Plate stations were used to measure the time-dependent response to chemicals. Each compound was tested in an eight-point, 1:4 serial dilution series starting at a maximum final concentration of 100 uM. A maximum starting concentration of 0.5% DMSO was present in the 100 uM chemical samples and was diluted along with the test article dilution series. The screen was performed in biological duplicate using two separate, 96-well, E-Plates 96 for each dilution series (n = 2). Positive controls (MG132 and testosterone) and a negative control (assay media) were tested in quadruplicate on each testing plate. […] Reference compounds were tested with 8 concentrations with 1:5 serial dilutions. All screening was carried out by ACEA Biosciences, Inc. (San Diego, CA). 22Rv1 cells purchased from ATCC were maintained in media supplemented with 10% fetal bovine serum (FBS). Before screening, 22Rv1 cells were preconditioned in assay medium. Cells were then detached and seeded in E-Plates 96 in assay medium. After overnight monitoring of growth once every hour, compounds were added to […] cells and remained in the medium until the end of the experiment. Cellular responses were then recorded once every 5 min for the first 5 h, and once every hour for an additional 100 h.

Assay [3] can be described thus: STM_H9_NormalizedViability: Cytotoxicity Assessment at 120 hours in the Stemina devTOX quickPredict H9 human embryonic stem cell (hESC)-based Assay (AID 2283784). In short, it runs like this:
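Pluripotent H9 cells dosed, fresh medium plus compound q24h → cell layer read by CellTiter-Fluor → RFU blank-corrected, normalized to DMSO 0.1% mean. Loss-of-signal fit, DMSO as baseline.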

For assay [4], the target named is GAL4 Transcription Factor (Internal Marker), GAL4 (gene 855828) (UniProt P04386). The assay can be described thus: ATG_GAL4_XSP1: Attagene TRANS-FACTORIAL Multi-Species (XSP1) HepG2 Assay for GAL4 Transcription Factor (Internal Marker) (AID 2283789). Here is the method: (§1) ATG_XSP1_multi-species_TRANS is a cell-based, multiplexed assay created by modifying the existing Attagene TRANS-FACTORIAL system to include a panel of nuclear receptors from some or all the following species: human (Homo sapiens), mouse (Mus musculus), frog (Xenopus laevis), zebrafish (Danio rerio), chicken (Gallus gallus), and turtle (Chrysemys picta). The ECOTOX-FACTORIAL format uses HepG2, a human liver cell line, with measurements taken at 24 hours after chemical dosing in a 24-well plate. Xsp1 included 3 nM 6-alpha-fluorotestosterone to partially stimulate the androgen receptor.ATG_GAL4_XSP1 is one of 29 assay components measured or calculated from the ATG_XSP1_multi-species_TRANS assay. It is designed to make measurements of mRNA induction, a form of inducible reporter, as detected with fluorescence intensity signals by Reverse transcription polymerase chain reaction (RT-PCR) and Capillary electrophoresis technology.This assay endpoint, ATG_GAL4_XSP1, was analyzed in the positive analysis fitting direction relative to DMSO as the negative control and baseline of activity. […] Furthermore, this assay endpoint can be referred to as a secondary readout, because this assay has produced multiple assay endpoints where this one serves a background control function. […]
Sequence of GAL4 Transcription Factor (Internal Marker), GAL4 (gene 855828) (P04386 whole entry, looked up, the tested form may be a part): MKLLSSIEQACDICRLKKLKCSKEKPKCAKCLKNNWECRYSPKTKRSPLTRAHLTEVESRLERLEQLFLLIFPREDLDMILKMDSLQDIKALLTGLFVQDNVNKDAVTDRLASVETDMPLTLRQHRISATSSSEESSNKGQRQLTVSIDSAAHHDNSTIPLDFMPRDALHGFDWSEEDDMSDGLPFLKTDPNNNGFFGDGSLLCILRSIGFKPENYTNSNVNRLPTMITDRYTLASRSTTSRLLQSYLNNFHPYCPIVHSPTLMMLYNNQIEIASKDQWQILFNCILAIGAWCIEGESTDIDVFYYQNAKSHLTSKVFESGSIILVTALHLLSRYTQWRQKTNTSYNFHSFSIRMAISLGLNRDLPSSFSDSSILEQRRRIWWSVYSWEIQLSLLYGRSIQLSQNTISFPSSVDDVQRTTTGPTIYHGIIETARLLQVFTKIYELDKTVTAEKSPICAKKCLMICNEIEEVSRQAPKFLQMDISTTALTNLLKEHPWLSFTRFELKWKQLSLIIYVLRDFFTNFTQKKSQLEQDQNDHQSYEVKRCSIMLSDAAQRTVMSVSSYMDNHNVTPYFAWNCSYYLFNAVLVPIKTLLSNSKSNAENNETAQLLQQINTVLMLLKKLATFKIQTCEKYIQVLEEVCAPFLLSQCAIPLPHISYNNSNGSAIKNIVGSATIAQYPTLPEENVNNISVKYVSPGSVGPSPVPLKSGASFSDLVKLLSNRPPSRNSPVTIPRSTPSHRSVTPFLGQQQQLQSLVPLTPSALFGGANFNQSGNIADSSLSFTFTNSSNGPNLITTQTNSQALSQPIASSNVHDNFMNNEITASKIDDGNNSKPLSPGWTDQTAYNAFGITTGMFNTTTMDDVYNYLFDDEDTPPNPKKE

The nature of assay [5]: ATG_M_06_XSP1: Attagene TRANS-FACTORIAL Multi-Species (XSP1) HepG2 Assay for M06 Transcription Factor (Internal Marker) (AID 2283790). The method, then: as §1, with “receptor.ATG_M_06_XSP1” for “receptor.ATG_GAL4_XSP1”, “ATG_M_06_XSP1,” for “ATG_GAL4_XSP1,”
Assay [6] in a line: ATG_M_61_XSP1: Attagene TRANS-FACTORIAL Multi-Species (XSP1) HepG2 Assay for M61 Transcription Factor (Internal Marker) (AID 2283797). In short, it runs like this:
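HepG2 cells transiently transfected with multiplexed GAL4-driven reporter units, dosed 24 h with 3 nM 6-alpha-fluorotestosterone present. Reporter mRNA quantified by RT-PCR, 6-FAM labelling, HpaI digestion and capillary electrophoresis; internal-marker background control, gain of signal versus DMSO.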

Assay [7] concerns zebrafish Peroxisome Proliferator-activated Receptor gamma (PPARg), gene 557037. The assay can be described thus: ATG_zfPPARg_XSP1: Attagene TRANS-FACTORIAL Multi-Species (XSP1) HepG2 Assay for zebrafish Peroxisome Proliferator-activated Receptor gamma (PPARg) (AID 2283801). In a few lines: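 HepG2 cells transiently transfected with GAL4-UAS reporter units including a zebrafish PPARg–GAL4 chimera, dosed 24 h with 3 nM 6-alpha-fluorotestosterone present. Reporter mRNA quantified by RT-PCR, FAM labelling, HpaI digestion and capillary electrophoresis; induction versus DMSO.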

The target in assay [8] is Nuclear receptor subfamily 1 group I member 2 (Mus musculus) (UniProt O54915). The assay can be described thus: ATG_mPXR_XSP1: Attagene TRANS-FACTORIAL Multi-Species (XSP1) HepG2 Assay for mouse Pregnane X Receptor (PXR) (AID 2283803). In short, it runs like this:
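Transiently transfected HepG2 cells expressing a receptor-Gal4 chimera drive a GAL4-UAS reporter; 3 nM 6-alpha-fluorotestosterone included. Reporter mRNA read 24 h post-dose by RT-PCR and capillary electrophoresis; gain of signal relative to DMSO.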

The target of assay [9] is frog Thyroid hormone Receptor alpha (TRa), thra-a (gene 397942) (UniProt P15204). The assay can be described thus: ATG_frTRa_XSP1: Attagene TRANS-FACTORIAL Multi-Species (XSP1) HepG2 Assay for frog Thyroid hormone Receptor alpha (TRa) (AID 2283804). Here is the method: as §1, with “receptor.ATG_frTRa_XSP1” for “receptor.ATG_GAL4_XSP1”, “technology.The” for “technology.This”, “endpoint ATG_frTRa_XSP1” for “endpoint, ATG_GAL4_XSP1,”, “primary” for “secondary”, “reporter gene” for “background control”
Sequence of frog Thyroid hormone Receptor alpha (TRa), thra-a (gene 397942) (P15204 whole entry, looked up, the tested form may be a part): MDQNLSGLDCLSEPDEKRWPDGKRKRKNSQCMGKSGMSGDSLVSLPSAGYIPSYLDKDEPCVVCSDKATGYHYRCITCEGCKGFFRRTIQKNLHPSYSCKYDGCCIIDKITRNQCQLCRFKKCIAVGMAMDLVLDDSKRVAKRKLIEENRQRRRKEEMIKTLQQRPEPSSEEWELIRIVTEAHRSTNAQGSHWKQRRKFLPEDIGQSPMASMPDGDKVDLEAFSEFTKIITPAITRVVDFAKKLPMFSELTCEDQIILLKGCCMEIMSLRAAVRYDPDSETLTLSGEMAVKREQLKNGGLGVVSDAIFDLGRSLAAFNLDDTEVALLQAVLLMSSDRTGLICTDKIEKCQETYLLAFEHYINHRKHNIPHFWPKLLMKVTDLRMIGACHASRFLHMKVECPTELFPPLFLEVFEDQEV

Assay [10] has as its system turtle Thyroid Hormone Receptor, alpha (TRa), gene 101949057. The assay can be described thus: ATG_trTRa_XSP1: Attagene TRANS-FACTORIAL Multi-Species (XSP1) HepG2 Assay for turtle Thyroid Hormone Receptor, alpha (TRa) (AID 2283806). In short, it runs like this:
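HepG2 cells transiently transfected with GAL4-UAS reporter units and chimeric receptor-Gal4 constructs, with 3 nM 6-alpha-fluorotestosterone present. Reporter mRNA was quantified 24 h after dosing by RT-PCR, 6-FAM labelling and capillary electrophoresis; gain of signal versus DMSO.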

Records with an inconclusive call do not appear. Calls of active or inactive are those of the source. The calls were made as follows: active = hit-call score of the fitted dose curve at least 0.9, where 1 is the maximum; inconclusive = response in the unintended direction; inactive = score below 0.9.

Sequence of Nuclear receptor subfamily 1 group I member 2 (Mus musculus) (O54915 whole entry, looked up, the tested form may be a part): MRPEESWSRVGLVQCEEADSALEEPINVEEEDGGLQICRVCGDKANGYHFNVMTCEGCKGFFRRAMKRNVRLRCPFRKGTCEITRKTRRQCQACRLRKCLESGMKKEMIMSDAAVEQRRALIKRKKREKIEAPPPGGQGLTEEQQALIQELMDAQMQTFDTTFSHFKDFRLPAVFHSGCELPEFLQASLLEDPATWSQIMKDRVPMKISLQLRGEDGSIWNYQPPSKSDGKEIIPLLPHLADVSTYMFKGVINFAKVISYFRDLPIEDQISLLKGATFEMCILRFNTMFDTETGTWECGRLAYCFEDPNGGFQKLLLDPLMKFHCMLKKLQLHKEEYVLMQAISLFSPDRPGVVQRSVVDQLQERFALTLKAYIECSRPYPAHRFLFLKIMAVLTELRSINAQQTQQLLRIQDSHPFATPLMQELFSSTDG

`N#Cc1ccc(C(c2ccc(C#N)cc2)n2cncn2)cc1`: the result in the assay with AR (gene 367) [1] was inactive.

As to `CCCCCCCCCCCCCC(=O)OC(C)C`, the call with AR (gene 367) [1] was inactive.

As to `COc1cc(O)c(C(=O)c2ccccc2)cc1S(=O)(=O)O`, the AC50 in the assay with AR (gene 367) [2] was 22.8 nM (active).

Turning to `Cc1ccc(C)c(OCCCC(C)(C)C(=O)O)c1`, the outcome with AR (gene 367) [2] and with AR (gene 367) [1] was inactive.

With `C=C1C[C@H]2[C@@H]3C=C(C)C4=CC(=O)CC[C@]4(C)[C@H]3CC[C@]2(C)[C@@]1(OC(C)=O)C(C)=O`, the outcome in the assay with AR (gene 367) [2] was inactive. Also, the AC50 with AR (gene 367) [1] was 152 nM (active).

For `CC(CCC(=O)O)(c1ccc(O)cc1)c1ccc(O)cc1`, in assay [3], the AC50 was 49.4 nM (active).

On to `CN(C)Cc1cc(CN(C)C)c(O)c(CN(C)C)c1`, for which the compound was classed as inactive in the assay with AR (gene 367) [2].

As to `CC(=O)OCc1ccccc1`, the outcome with AR (gene 367) [1] was inactive.

`CC(=O)OC1CCCCC1C(C)(C)C` (configuration not stated): the result with AR (gene 367) [1] was inactive.

`COc1ccc(C(=O)c2ccccc2)c(O)c1`: the outcome (in [3]; with AR (gene 367) [1]) was inactive.

Turning to `CCCCCC[C@@H](O)C/C=C\CCCCCCCC(=O)OCC(O)CO` (some centres not stated), the result in the assay with AR (gene 367) [2] and with AR (gene 367) [1] was inactive.

Regarding `CCC[Si](OC)(OC)OC`, the outcome in the assay with AR (gene 367) [2] was inactive.

Take `Oc1ccccc1Cc1ccccc1O`: the outcome in assay [3] was inactive.

`CCCCCCCCCC(C)=O`: the compound was classed as inactive with AR (gene 367) [1].

Turning to `CN(C)c1ccc2nc3ccc(=[N+](C)C)cc-3sc2c1`, in [3], the AC50 was 4500 nM (active).

On to `Oc1ccc(-c2ccccc2)c(Cl)c1`, for which the call with AR (gene 367) [2] was inactive. In the assay with AR (gene 367) [1], the AC50 was 560 nM (active).

Regarding `CCc1cccc(C)c1N`, the outcome in the assay with AR (gene 367) [1] was inactive.

`O=C(O)c1ccc2c(c1)C(=O)OC2=O`: the result with AR (gene 367) [2] and with AR (gene 367) [1] was inactive.

Consider `Cc1c(C(=O)c2c[nH]n(C)c2=O)ccc(S(C)(=O)=O)c1C1=NOCC1`, for which the compound was classed as inactive with AR (gene 367) [1].

As to `CC(C)(C)NC(=O)[C@H]1CC[C@H]2[C@@H]3CC[C@H]4NC(=O)C=C[C@]4(C)[C@H]3CC[C@]12C`, the compound was classed as inactive in [4], in assay [5], in assay [6], in assay [7], in assay [9] and in assay [10]. Besides, the AC50 in assay [8] is 3800 nM (active).

The values above are taken from PubChem BioAssay (EPA / NIEHS).
